The values below come from PubChem BioAssay (NCATS).

Common to all, as to experiment: qHTS profiling for inhibitors of Plasmodium falciparum proliferation (AID 504749); also: nearly all actives have a fitted effect of over 60% in size
Details in all cases: P. falciparum in erythrocytes, SYBR Green DNA, 72 h; series mostly up to 28.7 µM
(In general: Quantitative high-throughput screening tests each substance at several concentrations.)

The subject of one experiment is CP305. An outline of the steps:
(§1)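 SYBR Green fluorescence (ex 485 nm, em 535 nm) reports parasite DNA after 72 h compound exposure of infected red cells at 0.3% parasitemia, 2.5% hematocrit; signal normalized to 0.29 uM artemisinin and vehicle wells.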

Another experiment deals with CP315. In a few lines: as §1
For the next experiment, the system named is CP325. In a few lines: as §1
The test system of another experiment is CP329. An outline of the steps: as §1
In a further experiment the test system is CP335. In a few lines: as §1
The next experiment relates to DFO2036. In a few lines:
as §1

The test system of the next experiment is DIV17. In a few lines:
as §1

For a further experiment, the system named is DIV30. An outline of the steps: as §1
The test system of a further experiment is Dd2. In a few lines:
as §1

Another experiment deals with ECU. In a few lines: as §1
The subject of another experiment is FAB9. An outline of the steps:
as §1

A further experiment has as its system GB4. In a few lines: as §1
A further experiment deals with HB3. An outline of the steps: as §1
A further experiment concerns ICS. An outline of the steps:
as §1

The next experiment has as its system JCK. In a few lines: as §1
The subject of another experiment is N140. An outline of the steps:
as §1

The next experiment deals with P93_24. In a few lines: as §1
The subject of the next experiment is P94_40. An outline of the steps:
as §1

In the next experiment the test system is PAD. An outline of the steps: as §1
For the next experiment, the system named is DIV14. In a few lines:
as §1

Molecules are shown by their SMILES. Results filed as inconclusive are left out. Calls of active or inactive are those of the source. Calls follow the shape of the dose curve; as a rule, active = well fitted inhibition curve with a large enough effect; inconclusive = small, poorly fitted or top-dose-only effect; inactive = flat fitted curve, though single readings scatter.
Potency is read from the fitted curve at half-maximal effect.

For `C=CC(=O)O`, the Potency entry with CP305, in the experiment with CP315, with CP325, in the experiment on CP329, in the experiment with CP335 and in the experiment with DFO2036 was “inactive” in each case. The Potency entry in the experiment on DIV17, in the experiment on DIV30, with Dd2, with ECU, in the experiment on FAB9 and with GB4 was “inactive” throughout. Besides, the Potency result in the experiment with HB3, with ICS, in the experiment with JCK, with N140, in the experiment with P93_24 and with P94_40 was “inactive” each time. Further, in the experiment with PAD, the Potency result is “inactive”.
Regarding `CN(C)c1ccc(C(=C2C=CC(=[N+](C)C)C=C2)c2c(O)c(S(=O)(=O)[O-])cc3cc(S(=O)(=O)O)ccc23)cc1`, the Potency result with CP305, in the experiment with CP315, in the experiment on CP325, with CP329, in the experiment on CP335 and in the experiment with DFO2036 was “inactive” throughout. For the same molecule, the Potency result in the experiment on DIV30, in the experiment with Dd2, with ECU, in the experiment on FAB9, with HB3 and in the experiment on ICS was “inactive” in each case. Moreover, the Potency entry in the experiment on JCK, in the experiment with N140, with P93_24, with P94_40 and in the experiment on PAD was “inactive” in each case.
As for `COc1ccccc1N1CCN(CCCC(=O)c2ccc(F)cc2)CC1`, the Potency result in the experiment with CP305, with CP315, with CP325, in the experiment with CP329, with CP335 and in the experiment with DFO2036 was “inactive” throughout. For the same molecule, the Potency entry in the experiment on DIV30, in the experiment on Dd2, in the experiment on ECU, with FAB9, with GB4 and in the experiment on HB3 was “inactive” each time. Moreover, the Potency result with JCK, in the experiment on N140, with P93_24, with P94_40 and in the experiment on PAD was “inactive” each time.
Turning to `CCCCCCCCCCCCCCCCCCCCCC(=O)Nc1ccn([C@@H]2O[C@H](CO)[C@@H](O)[C@@H]2O)c(=O)n1`, the Potency entry in the experiment with CP305, in the experiment with CP315, in the experiment with CP325, in the experiment on CP329, in the experiment with CP335 and with DFO2036 was “inactive” in each case. The Potency entry in the experiment with DIV14, with DIV17, with DIV30, in the experiment on Dd2, with ECU and in the experiment with FAB9 was “inactive” each time. Besides, the Potency entry in the experiment with HB3, with JCK, in the experiment with N140, in the experiment on P93_24, in the experiment with P94_40 and with PAD was “inactive” throughout.
Take `CC(CCc1ccc(O)cc1)NCC(O)c1ccc(O)cc1` (centres undefined): the Potency entry in the experiment on CP305, with CP315, with CP325, in the experiment on CP329, with CP335 and in the experiment with DFO2036 was “inactive” each time. In addition, the Potency result in the experiment on DIV17, in the experiment on DIV30, in the experiment with Dd2, with ECU, with FAB9 and in the experiment with GB4 was “inactive” throughout. The Potency entry with HB3, in the experiment on ICS, in the experiment on JCK, in the experiment on N140, with P93_24 and with P94_40 was “inactive” each time. Besides, the Potency result in the experiment on PAD is “inactive”.
On to `CN(C)CCOc1ccc(/C(=C(/CCCl)c2ccccc2)c2ccccc2)cc1`, for which the Potency entry with CP305, in the experiment with CP315, in the experiment with CP325, in the experiment with CP329, in the experiment with CP335 and in the experiment with DFO2036 was “inactive” each time. Besides, the Potency result in the experiment with DIV30, with Dd2, with ECU, with FAB9, in the experiment with HB3 and in the experiment with ICS was “inactive” in each case. The Potency result in the experiment on JCK, in the experiment on N140, with P93_24, in the experiment with P94_40 and with PAD was “inactive” each time.
Turning to `CN(C)CCCSc1ccccc1NC(=O)/C=C/c1ccccc1`, the Potency entry in the experiment with CP305, in the experiment with CP315, in the experiment on CP325, in the experiment on CP329, in the experiment on CP335 and in the experiment with DFO2036 was “inactive” each time. Besides, the Potency result with DIV30, in the experiment with ECU, in the experiment on FAB9, with HB3, with ICS and with JCK was “inactive” each time. Further, the Potency result in the experiment with N140, in the experiment on P93_24, with P94_40 and with PAD was “inactive” in each case.
`CCCCCc1ccc(C)cc1O`: the Potency entry with CP305, in the experiment with CP315, in the experiment with CP325, in the experiment with CP329, with CP335 and with DFO2036 was “inactive” in each case. For the same molecule, the Potency entry in the experiment with DIV30, in the experiment on Dd2, with ECU, in the experiment with FAB9, in the experiment with HB3 and with JCK was “inactive” throughout. Moreover, the Potency entry with N140, with P93_24, in the experiment with P94_40 and with PAD was “inactive” in each case. Also, the Potency with ICS was 7.08 µM (active).
As for `O=C1c2ccccc2CN2C(=O)c3ccccc3CN12`, the Potency entry in the experiment on CP305, in the experiment with CP315, with CP325, in the experiment on CP329, with CP335 and in the experiment with DFO2036 was “inactive” throughout. Further, the Potency entry in the experiment on DIV14, in the experiment with DIV30, with Dd2, in the experiment with FAB9, with GB4 and with HB3 was “inactive” throughout. The Potency result in the experiment with ICS, in the experiment with JCK, with N140, in the experiment on P93_24, with P94_40 and in the experiment with PAD was “inactive” throughout.
As for `C[C@]12CC[C@@H]3c4ccc(OC(=O)c5ccccc5)cc4CC[C@H]3[C@@H]1CC[C@@H]2O`, the Potency entry with CP305, in the experiment on CP315, in the experiment on CP325, in the experiment with CP329, with DFO2036 and in the experiment with DIV14 was “inactive” in each case. Moreover, the Potency result in the experiment on DIV17, in the experiment on DIV30, with ECU, in the experiment on FAB9, in the experiment with GB4 and in the experiment with HB3 was “inactive” throughout. Also, the Potency result in the experiment with JCK, in the experiment with N140, in the experiment on P93_24, in the experiment on P94_40 and in the experiment on PAD was “inactive” throughout. Moreover, the Potency in the experiment on CP335 is 12 µM (active); with ICS, 11.2 µM (active).
For the molecule `CC1CC(OC(=O)C(O)c2ccccc2)CC(C)(C)C1` (centres undefined), the Potency result with CP305, in the experiment with CP315, in the experiment on CP325, with CP329, in the experiment with DFO2036 and in the experiment on DIV14 was “inactive” each time. The Potency result in the experiment with DIV17, with DIV30, in the experiment on Dd2, in the experiment on ECU, in the experiment on FAB9 and with GB4 was “inactive” in each case. Besides, the Potency result in the experiment with HB3, in the experiment on ICS, in the experiment with JCK, in the experiment on N140, in the experiment with P93_24 and with P94_40 was “inactive” each time. Besides, in the experiment on PAD, the Potency entry was “inactive”.
On to `CCN(CC)CCC(=O)N1c2ccccc2Sc2ccc(C(F)(F)F)cc21`, for which the Potency result with CP305, in the experiment with CP315, in the experiment on CP325, with CP329, with DFO2036 and with ECU was “inactive” each time. Also, the Potency entry in the experiment with FAB9, with HB3, in the experiment on JCK, in the experiment on N140, with P94_40 and in the experiment on PAD was “inactive” in each case. Besides, the Potency in the experiment on DIV14 is 6.75 µM (active).
As for `COC(=O)[C@@H](N)CS`, the Potency entry in the experiment with CP305, in the experiment on CP315, with CP325, in the experiment with CP329, in the experiment with DFO2036 and in the experiment on DIV14 was “inactive” in each case. For the same molecule, the Potency entry in the experiment on DIV17, with DIV30, in the experiment with Dd2, with ECU, in the experiment with FAB9 and with GB4 was “inactive” throughout. Besides, the Potency result in the experiment with HB3, in the experiment on ICS, with JCK, with N140, with P93_24 and in the experiment with P94_40 was “inactive” in each case. In addition, in the experiment on PAD, the Potency result was “inactive”.
For `Cc1cc(-c2ccc(N=Nc3c(S(=O)(=O)O)cc4cc(S(=O)(=O)O)cc(N)c4c3O)c(C)c2)ccc1N=Nc1c(S(=O)(=O)O)cc2cc(S(=O)(=O)O)cc(N)c2c1O`, the Potency result in the experiment with CP305, with CP315, in the experiment on CP325, with CP329, in the experiment with DFO2036 and in the experiment with DIV30 was “inactive” throughout. For the same molecule, the Potency result in the experiment with Dd2, in the experiment on ECU, with FAB9, with GB4, in the experiment on HB3 and in the experiment with JCK was “inactive” throughout.
Take `Cc1ncc(C[n+]2csc(CCO)c2C)c(N)n1`: the Potency result in the experiment on CP305, in the experiment with CP315, in the experiment on CP325, in the experiment on CP329, with DFO2036 and in the experiment with DIV14 was “inactive” throughout. The Potency entry in the experiment with DIV17, with DIV30, in the experiment with Dd2, in the experiment with ECU, with FAB9 and in the experiment with GB4 was “inactive” throughout. Moreover, the Potency entry with HB3, in the experiment on ICS, in the experiment with JCK, with N140, in the experiment with P93_24 and in the experiment with P94_40 was “inactive” in each case. The Potency result with PAD was “inactive”.
